Test results reported in PubChem BioAssay (EPA / NIEHS).
Several values for one entry are separate records, joined by “and”; a condition that tells them apart may be missing. Equal values may be shown once. Results filed as inconclusive are left out. More than one record can exist for a structure, and the calls need not agree. Activity calls are given as the source filed them. Rule for the calls, unless noted: active = hit-call score of the fitted dose curve at least 0.9, where 1 is the maximum; inconclusive = response in the unintended direction; inactive = score below 0.9.

Tests used:
[1] = test system: frog Estrogen Receptor (ER), gene 398734; assay: ATG_frER1_XSP2: Attagene TRANS-FACTORIAL Multi-Species (XSP2) HepG2 Assay for frog Estrogen Receptor (ER) (AID 2283821);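 note: hits raise reporter mRNA above DMSO baseline so potency means agonist or activator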
Method in brief: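 HepG2, transient MRTU transfection, chimeric NR-GAL4/UAS reporters; 24 h compound exposure, 24-well. Readout: reporter mRNA via RT-PCR + capillary electrophoresis, fluorescence. Positive fit vs DMSO baseline.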

[2] = ATG_M_19_XSP2: Attagene TRANS-FACTORIAL Multi-Species (XSP2) HepG2 Assay for M32 Transcription Factor (Internal Marker) (AID 2283822)
Method in brief: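 Internal background marker in a multi-species nuclear receptor TRANS panel: transfected HepG2 cells exposed 24 h, with 3 nM 6-alpha-fluorotestosterone and 1.5 nM norgestrel present. Readout is RT-PCR of reporter transcripts resolved by capillary electrophoresis, gain-of-signal versus DMSO.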

[3] = test system: frog Androgen Receptor (AR), gene 399456; assay: ATG_frAR_XSP2: Attagene TRANS-FACTORIAL Multi-Species (XSP2) HepG2 Assay for frog Androgen Receptor (AR) (AID 2283824);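 note: actives raise reporter signal above DMSO so AC50 reflects agonist-like induction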
Method in brief: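 HepG2 cells transiently transfected with GAL4-UAS reporter units and frog (Xenopus laevis) AR-Gal4 chimera; reporter mRNA measured 24 h after dosing by RT-PCR and capillary electrophoresis. Gain of signal fitted relative to DMSO baseline.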

[4] = ATG_M_32_XSP2: Attagene TRANS-FACTORIAL Multi-Species (XSP2) HepG2 Assay for M19 Transcription Factor (Internal Marker) (AID 2283826)
Method in brief: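 Read-out: reporter mRNA quantified by RT-PCR, FAM labeling, HpaI digestion and capillary electrophoresis, 24 h after dosing transfected HepG2 cells. Medium carried 3 nM 6-alpha-fluorotestosterone plus 1.5 nM norgestrel; gain of signal fitted against DMSO.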

[5] = target: Estrogen receptor (Homo sapiens) (UniProt P03372); assay: ATG_hERa_XSP2: Attagene TRANS-FACTORIAL Multi-Species (XSP2) HepG2 Assay for human Estrogen Receptor (ERa) (AID 2283827)
Chain of Estrogen receptor (Homo sapiens) (P03372 whole entry, looked up, the tested form may be a part): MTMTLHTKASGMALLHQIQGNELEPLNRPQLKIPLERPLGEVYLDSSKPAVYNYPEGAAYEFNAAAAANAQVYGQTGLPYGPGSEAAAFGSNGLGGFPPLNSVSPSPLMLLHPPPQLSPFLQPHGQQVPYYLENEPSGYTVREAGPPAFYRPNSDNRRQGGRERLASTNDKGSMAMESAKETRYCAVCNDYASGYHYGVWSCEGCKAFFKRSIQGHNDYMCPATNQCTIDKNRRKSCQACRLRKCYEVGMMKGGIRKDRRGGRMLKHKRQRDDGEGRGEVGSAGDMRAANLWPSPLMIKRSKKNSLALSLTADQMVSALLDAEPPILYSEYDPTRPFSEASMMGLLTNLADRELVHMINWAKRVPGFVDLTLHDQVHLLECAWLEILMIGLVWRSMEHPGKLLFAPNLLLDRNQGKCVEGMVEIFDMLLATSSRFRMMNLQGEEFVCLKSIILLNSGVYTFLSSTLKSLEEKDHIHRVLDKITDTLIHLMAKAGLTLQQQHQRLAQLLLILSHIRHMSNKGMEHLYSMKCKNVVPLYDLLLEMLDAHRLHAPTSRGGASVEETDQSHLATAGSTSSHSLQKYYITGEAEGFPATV
Method in brief: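 HepG2 cells transiently transfected with multiplexed GAL4-UAS reporters driven by chimeric receptor-Gal4 proteins, dosed 24 h with 3 nM 6-alpha-fluorotestosterone and 1.5 nM norgestrel present. Reporter mRNA by RT-PCR and capillary electrophoresis; gain-of-signal fit versus DMSO.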

[6] = target: Peroxisome proliferator-activated receptor gamma (Homo sapiens) (UniProt P37231); assay: ATG_hPPARg_XSP2: Attagene TRANS-FACTORIAL Multi-Species (XSP2) HepG2 Assay for human Peroxisome Proliferator-activated Receptor gamma (PPARg) (AID 2283829);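 note: actives raise reporter mRNA above DMSO so AC50 reflects PPARg activation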
Chain of Peroxisome proliferator-activated receptor gamma (Homo sapiens) (P37231 whole entry, looked up, the tested form may be a part): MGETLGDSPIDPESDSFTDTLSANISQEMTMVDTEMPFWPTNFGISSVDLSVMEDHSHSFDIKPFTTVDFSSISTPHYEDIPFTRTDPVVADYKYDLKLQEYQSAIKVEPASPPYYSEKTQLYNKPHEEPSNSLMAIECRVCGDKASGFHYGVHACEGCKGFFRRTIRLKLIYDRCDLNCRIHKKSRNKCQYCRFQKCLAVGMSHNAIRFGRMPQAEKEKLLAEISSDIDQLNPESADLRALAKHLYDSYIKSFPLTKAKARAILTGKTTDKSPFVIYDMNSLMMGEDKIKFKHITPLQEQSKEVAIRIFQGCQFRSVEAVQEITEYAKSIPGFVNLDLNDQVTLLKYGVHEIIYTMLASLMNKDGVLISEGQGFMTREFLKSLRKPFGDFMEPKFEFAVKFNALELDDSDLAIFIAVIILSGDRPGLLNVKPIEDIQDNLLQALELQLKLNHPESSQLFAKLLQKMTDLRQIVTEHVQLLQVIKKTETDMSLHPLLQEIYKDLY
Method in brief: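 Reporter transcripts were measured by RT-PCR, fluorescent labeling, HpaI digestion and capillary electrophoresis, relative to DMSO, 24 h post-dosing. Transiently transfected HepG2 expressed NR-Gal4 chimeras regulating GAL4-UAS reporters; medium contained 3 nM 6-alpha-fluorotestosterone plus 1.5 nM norgestrel.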

[7] = target: mouse Peroxisome Proliferator-activated Receptor gamma (PPARg), Pparg (gene 19016) (UniProt P37238); assay: ATG_mPPARg_XSP2: Attagene TRANS-FACTORIAL Multi-Species (XSP2) HepG2 Assay for mouse Peroxisome Proliferator-activated Receptor gamma (PPARg) (AID 2283830);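 note: hits are gains in reporter mRNA above DMSO so AC50 marks activation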
Chain of mouse Peroxisome Proliferator-activated Receptor gamma (PPARg), Pparg (gene 19016) (P37238 whole entry, looked up, the tested form may be a part): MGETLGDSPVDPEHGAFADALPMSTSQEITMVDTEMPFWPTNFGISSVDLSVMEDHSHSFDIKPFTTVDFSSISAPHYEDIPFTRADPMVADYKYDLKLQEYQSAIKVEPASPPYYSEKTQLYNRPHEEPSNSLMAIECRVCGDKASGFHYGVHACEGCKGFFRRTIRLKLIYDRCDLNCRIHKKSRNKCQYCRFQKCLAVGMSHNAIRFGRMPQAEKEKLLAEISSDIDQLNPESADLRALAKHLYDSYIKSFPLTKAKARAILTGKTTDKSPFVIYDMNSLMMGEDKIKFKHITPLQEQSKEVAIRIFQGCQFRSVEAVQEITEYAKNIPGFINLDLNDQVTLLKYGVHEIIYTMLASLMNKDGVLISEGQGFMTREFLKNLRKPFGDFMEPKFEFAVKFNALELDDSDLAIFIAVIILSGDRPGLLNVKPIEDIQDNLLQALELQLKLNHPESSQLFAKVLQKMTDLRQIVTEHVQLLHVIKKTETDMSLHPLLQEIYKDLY
Method in brief: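 HepG2 cells transiently transfected with GAL4-UAS reporter units for chimeric NR-Gal4 proteins including mouse PPARg, exposed 24 h; medium contained 3 nM 6-alpha-fluorotestosterone and 1.5 nM norgestrel. Reporter mRNA quantified by RT-PCR, HpaI digestion and capillary electrophoresis, vs DMSO.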

[8] = target: zebrafish Thyroid Hormone Receptor alpha (TRa), thraa (gene 30670) (UniProt Q98867); assay: ATG_zfTRa_XSP2: Attagene TRANS-FACTORIAL Multi-Species (XSP1) HepG2 Assay for zebrafish Thyroid Hormone Receptor alpha (TRa) (AID 2283832);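 note: actives raise zebrafish TRa-Gal4 reporter transcript above DMSO baseline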
Chain of zebrafish Thyroid Hormone Receptor alpha (TRa), thraa (gene 30670) (Q98867 whole entry, looked up, the tested form may be a part): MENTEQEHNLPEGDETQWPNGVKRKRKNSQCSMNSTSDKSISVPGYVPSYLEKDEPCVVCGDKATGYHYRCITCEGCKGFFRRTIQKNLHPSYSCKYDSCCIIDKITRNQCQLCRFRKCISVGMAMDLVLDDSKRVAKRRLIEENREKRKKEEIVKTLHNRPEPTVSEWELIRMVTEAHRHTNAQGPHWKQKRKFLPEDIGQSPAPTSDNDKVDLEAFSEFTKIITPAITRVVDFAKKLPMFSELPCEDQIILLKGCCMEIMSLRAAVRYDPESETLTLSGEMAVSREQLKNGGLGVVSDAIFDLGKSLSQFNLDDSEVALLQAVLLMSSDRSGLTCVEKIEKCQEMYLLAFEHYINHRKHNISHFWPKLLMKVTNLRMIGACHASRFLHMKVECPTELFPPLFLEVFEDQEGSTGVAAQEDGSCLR
Method in brief: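 Transient transfection of human HepG2 with GAL4-UAS reporter units, then 24 h chemical treatment. RNA isolated, reverse-transcribed, PCR-amplified, FAM-labelled, HpaI-digested and run on capillary electrophoresis. Gain-of-signal relative to DMSO.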

[9] = test system: zebrafish Peroxisome Proliferator-activated Receptor gamma (PPARg), gene 557037; assay: ATG_zfPPARg_XSP2: Attagene TRANS-FACTORIAL Multi-Species (XSP2) HepG2 Assay for zebrafish Peroxisome Proliferator-activated Receptor gamma (PPARg) (AID 2283833);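 note: actives increase reporter signal over DMSO so AC50 reflects activation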
Method in brief: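 After 24 h chemical exposure, RNA from transiently transfected HepG2 (chimeric NR-Gal4 TRANS reporters) was reverse-transcribed, PCR-amplified, 6-FAM-labelled, HpaI-cut and sized by capillary electrophoresis. Induction was scored in the positive direction relative to DMSO.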

[10] = test system: turtle Thyroid Hormone Receptor, alpha (TRa), gene 101949057; assay: ATG_trTRa_XSP2: Attagene TRANS-FACTORIAL Multi-Species (XSP1) HepG2 Assay for turtle Thyroid Hormone Receptor, alpha (TRa) (AID 2283834);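 note: hits raise reporter mRNA over the DMSO baseline so AC50 marks activators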
Method in brief: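 Turtle TRa-Gal4 chimera activity in transfected human HepG2 cells: reporter transcripts quantified by RT-PCR, 6-FAM labelling and capillary electrophoresis 24 h post-dosing; positive direction versus DMSO, medium containing 3 nM 6-alpha-fluorotestosterone and 1.5 nM norgestrel.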

[11] = ATG_M_61_XSP2: Attagene TRANS-FACTORIAL Multi-Species (XSP2) HepG2 Assay for M61 Transcription Factor (Internal Marker) (AID 2283835; active = hit-call score of the fitted dose curve at least 0.9, where 1 is the maximum; inactive = score below 0.9;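 note: active means a rise in signal above the DMSO baseline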)
Method in brief: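 HepG2 cells transiently transfected with multiple GAL4-UAS reporter units; 3 nM 6-alpha-fluorotestosterone and 1.5 nM norgestrel present to stimulate androgen receptor. After 24 h compound exposure, reporter mRNA measured by RT-PCR and capillary electrophoresis fluorescence, gain-of-signal versus DMSO baseline.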

[12] = target: zebrafish Thyroid Hormone Receptor beta (TRb), thrb (gene 30607) (UniProt Q9PVE4); assay: ATG_zfTRb_XSP2: Attagene TRANS-FACTORIAL Multi-Species (XSP1) HepG2 Assay for zebrafish Thyroid Hormone Receptor beta (TRb) (AID 2283836)
Chain of zebrafish Thyroid Hormone Receptor beta (TRb), thrb (gene 30607) (Q9PVE4 whole entry, looked up, the tested form may be a part): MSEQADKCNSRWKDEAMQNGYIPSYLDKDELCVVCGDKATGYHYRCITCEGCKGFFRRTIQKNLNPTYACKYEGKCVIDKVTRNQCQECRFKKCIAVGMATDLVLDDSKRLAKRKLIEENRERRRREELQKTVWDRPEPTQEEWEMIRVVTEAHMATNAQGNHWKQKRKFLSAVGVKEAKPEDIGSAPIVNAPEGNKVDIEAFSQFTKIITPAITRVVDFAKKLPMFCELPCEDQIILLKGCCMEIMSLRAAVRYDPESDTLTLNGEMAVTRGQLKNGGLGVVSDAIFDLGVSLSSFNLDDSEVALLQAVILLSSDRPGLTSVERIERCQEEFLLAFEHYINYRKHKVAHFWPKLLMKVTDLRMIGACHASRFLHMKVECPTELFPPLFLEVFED
Method in brief: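 Human liver HepG2, transient MRTU transfection (NR-Gal4 chimeras, GAL4-UAS reporters); 24 h compound exposure; total RNA → oligo(dT) RT → PCR → 6-FAM label → HpaI cut → CE fluorescence. DMSO = negative control/baseline.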

[13] = target: frog Thyroid hormone Receptor alpha (TRa), thra-a (gene 397942) (UniProt P15204); assay: ATG_frTRa_XSP2: Attagene TRANS-FACTORIAL Multi-Species (XSP2) HepG2 Assay for frog Thyroid hormone Receptor alpha (TRa) (AID 2283839);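 for AC50: AC50 reflects induction of frog TRa-driven reporter mRNA above DMSO baseline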
Chain of frog Thyroid hormone Receptor alpha (TRa), thra-a (gene 397942) (P15204 whole entry, looked up, the tested form may be a part): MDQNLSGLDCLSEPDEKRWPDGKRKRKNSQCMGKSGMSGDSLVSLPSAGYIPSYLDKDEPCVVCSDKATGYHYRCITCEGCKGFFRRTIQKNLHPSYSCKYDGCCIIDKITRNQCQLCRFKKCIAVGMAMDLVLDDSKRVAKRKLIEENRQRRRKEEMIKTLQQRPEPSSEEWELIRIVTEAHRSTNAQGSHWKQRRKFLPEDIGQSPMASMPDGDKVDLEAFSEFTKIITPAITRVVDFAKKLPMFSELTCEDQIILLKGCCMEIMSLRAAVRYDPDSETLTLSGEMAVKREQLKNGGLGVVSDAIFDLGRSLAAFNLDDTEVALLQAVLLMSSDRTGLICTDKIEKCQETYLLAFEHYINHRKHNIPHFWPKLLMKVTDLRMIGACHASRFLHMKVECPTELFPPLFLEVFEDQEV
Method in brief: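 Reporter transcripts were measured by RT-PCR with capillary electrophoresis after 24 h dosing of HepG2 carrying transiently transfected multi-reporter units, including a chimeric frog TRa-GAL4 construct. Activity was taken as increase over DMSO vehicle.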

[14] = target: human Thyroid hormone Receptor beta (TRb), THRB (gene 7068) (UniProt P10828); assay: ATG_hTRb_XSP2: Attagene TRANS-FACTORIAL Multi-Species (XSP2) HepG2 Assay for human Thyroid hormone Receptor beta (TRb) (AID 2283840);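 note: actives raise reporter mRNA so potency reflects agonist-like gain of signal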
Chain of human Thyroid hormone Receptor beta (TRb), THRB (gene 7068) (P10828 whole entry, looked up, the tested form may be a part): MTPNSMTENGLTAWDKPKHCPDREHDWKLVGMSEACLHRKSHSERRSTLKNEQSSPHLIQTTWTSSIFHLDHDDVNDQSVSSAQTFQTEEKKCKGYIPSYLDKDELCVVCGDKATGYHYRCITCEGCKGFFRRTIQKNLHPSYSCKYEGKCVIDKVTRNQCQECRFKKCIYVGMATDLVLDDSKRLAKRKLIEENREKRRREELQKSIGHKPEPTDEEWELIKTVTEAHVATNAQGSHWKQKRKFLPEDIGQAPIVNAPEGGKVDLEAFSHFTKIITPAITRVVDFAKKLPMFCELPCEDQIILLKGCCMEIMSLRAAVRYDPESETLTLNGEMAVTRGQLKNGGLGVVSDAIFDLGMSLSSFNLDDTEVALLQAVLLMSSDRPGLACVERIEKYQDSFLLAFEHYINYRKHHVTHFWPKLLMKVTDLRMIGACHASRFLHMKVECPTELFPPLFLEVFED
Method in brief: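 Activity of exogenous human TRb–Gal4 fusion measured by reporter mRNA from RT-PCR and capillary electrophoresis, 24 h after dosing transfected HepG2. 6-alpha-fluorotestosterone (3 nM) and norgestrel (1.5 nM) present. Gain-of-signal fit relative to DMSO.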

[15] = target: Nuclear receptor subfamily 1 group I member 2 (Mus musculus) (UniProt O54915); assay: ATG_mPXR_XSP2: Attagene TRANS-FACTORIAL Multi-Species (XSP1) HepG2 Assay for mouse Pregnane X Receptor (PXR) (AID 2283831)
Chain of Nuclear receptor subfamily 1 group I member 2 (Mus musculus) (O54915 whole entry, looked up, the tested form may be a part): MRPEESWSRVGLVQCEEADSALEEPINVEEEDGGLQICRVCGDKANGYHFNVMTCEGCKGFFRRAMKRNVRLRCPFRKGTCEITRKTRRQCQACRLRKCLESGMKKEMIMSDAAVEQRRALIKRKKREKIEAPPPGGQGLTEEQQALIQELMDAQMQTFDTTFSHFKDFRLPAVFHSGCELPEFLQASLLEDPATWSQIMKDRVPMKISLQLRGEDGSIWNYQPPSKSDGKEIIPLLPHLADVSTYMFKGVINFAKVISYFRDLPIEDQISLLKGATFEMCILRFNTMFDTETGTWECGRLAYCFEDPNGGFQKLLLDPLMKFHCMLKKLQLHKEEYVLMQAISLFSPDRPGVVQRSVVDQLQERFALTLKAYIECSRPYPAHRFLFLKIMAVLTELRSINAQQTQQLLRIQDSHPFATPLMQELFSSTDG
Method in brief: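 Reporter transcripts measured after 24 h dosing by RT-PCR with 6-FAM labelling, HpaI digestion and capillary electrophoresis. Transiently transfected HepG2 with NR-Gal4 chimeras; increase over DMSO baseline scored.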

[16] = ATG_XTT_Cytotoxicity_XSP2: Cytotoxicity Assessment in the Attagene TRANS-FACTORIAL Multi-Species (XSP2) HepG2 Assay (AID 2283837)
Method in brief: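 HepG2 cells, transiently transfected with multiple reporter constructs, exposed to chemical for 24 h. Cell number assessed with XTT fluorescence read-out; loss of signal fitted relative to DMSO.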

[17] = target: human Thyroid hormone Receptor alpha (TRa), THRA (gene 7067) (UniProt P10827); assay: ATG_hTRa_XSP2: Attagene TRANS-FACTORIAL Multi-Species (XSP2) HepG2 Assay for human Thyroid hormone Receptor alpha (TRa) (AID 2283838)
Chain of human Thyroid hormone Receptor alpha (TRa), THRA (gene 7067) (P10827 whole entry, looked up, the tested form may be a part): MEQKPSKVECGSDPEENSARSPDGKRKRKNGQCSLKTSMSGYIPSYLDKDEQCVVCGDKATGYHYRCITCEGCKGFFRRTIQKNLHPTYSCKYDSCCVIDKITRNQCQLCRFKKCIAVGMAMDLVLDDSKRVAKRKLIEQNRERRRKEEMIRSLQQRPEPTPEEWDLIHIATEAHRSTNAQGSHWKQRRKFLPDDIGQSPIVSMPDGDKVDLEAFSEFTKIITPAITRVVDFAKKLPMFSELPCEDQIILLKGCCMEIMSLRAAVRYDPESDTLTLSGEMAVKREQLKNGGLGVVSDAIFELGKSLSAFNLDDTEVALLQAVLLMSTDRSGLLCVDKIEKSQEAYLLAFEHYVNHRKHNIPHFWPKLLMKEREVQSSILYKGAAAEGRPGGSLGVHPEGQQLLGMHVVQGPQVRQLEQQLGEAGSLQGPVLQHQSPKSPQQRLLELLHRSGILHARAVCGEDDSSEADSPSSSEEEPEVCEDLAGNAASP
Method in brief: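 HepG2 cells were transiently transfected with GAL4-UAS reporter units for chimeric human TRa-Gal4 and dosed for 24 hours, with 3 nM 6-alpha-fluorotestosterone and 1.5 nM norgestrel present. Reporter mRNA was quantified by RT-PCR, FAM labelling and capillary electrophoresis, with gain of signal fitted versus DMSO.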

[18] = test system: Sodium/Iodide Symporter (NIS), SLC5A5 (gene 6528); assay: CPHEA_Stoker_NIS_Inhibition_RAIU: CPHEA's Radioactive Iodide Uptake (RAIU) Assay for Sodium/Iodide Symporter (NIS) Inhibition, Stoker and Laws Labs (AID 2283841)
Method in brief: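 Test chemicals, six concentrations from 0.001 to 100uM in 0.5% DMSO, were co-incubated with carrier-free 125I (final 329pM) on hNIS-HEK293T-EPA monolayers in pH 7.4 HEPES-buffered HBSS. Plates stood 2 hours at room temperature, then were washed cold and counted.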

[19] = test system: zebrafish Androgen Receptor (AR), gene 100005148; assay: ATG_zfAR_XSP2: Attagene TRANS-FACTORIAL Multi-Species (XSP2) HepG2 Assay for zebrafish Androgen Receptor (AR) (AID 2283825);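 note: hits raise reporter mRNA above DMSO so AC50 reflects agonist-type gain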
Method in brief: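 Zebrafish AR–GAL4 chimera transiently expressed with GAL4-UAS reporter in HepG2 cells, co-stimulated with 3 nM 6-alpha-fluorotestosterone and 1.5 nM norgestrel; 24 h dosing, reporter mRNA read by RT-PCR/capillary electrophoresis versus DMSO.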

Measured: AC50

CC(c1ccc(O)cc1)(c1ccc(O)cc1)c1ccc(O)cc1
inactive: [1] | [2] | [3] | [4] | [5] | [6] | [7] | [8] | [9] | [10] | [11] | [12] | [13] | [14]
active: [3] 0.267 µM

ClC(Cl)=C(c1ccc(Cl)cc1)c1ccc(Cl)cc1
active: [5] 5.03 µM
inactive: [1] | [2] | [4] | [6] | [7] | [15] | [10] | [12] | [13] | [14]

Cc1cc(-c2ccc(N)c(C)c2)ccc1N
active: [5] 3.66 µM and 9.97 µM and 9.48 µM | [6] 16.2 µM and 72.1 µM and 100 µM | [7] 27.7 µM and 55.5 µM | [15] 5.2 µM | [9] 10.8 µM
inactive: [1] | [2] | [7] | [15] | [8] | [9] | [10] | [12] | [16] | [17] | [13] | [14]

Cc1cccc(C)c1N
inactive: [18]

CC(C)(O)C(=O)Nc1ccc([N+](=O)[O-])c(C(F)(F)F)c1
active: [5] 100 µM | [13] 9.93 µM
inactive: [1] | [4] | [15] | [8] | [10] | [11] | [12] | [17] | [14]

CCC(C)c1cc([N+](=O)[O-])cc([N+](=O)[O-])c1O (centres undefined)
inactive: [18]

O=C(O)C(F)(F)C(F)(F)C(F)(F)C(F)(F)C(F)(F)F
inactive: [18]

CCNc1nc(NC(C)C)nc(SC)n1
inactive: [18]

O=S(=O)(O)C(F)(F)C(F)(F)C(F)(F)C(F)(F)C(F)(F)C(F)(F)F
active: [18] 23.3 µM and 7.48 µM and 2.33 µM

c1cc2ccc3cccc4ccc(c1)c2c34
inactive: [2] | [4] | [6] | [7] | [8] | [9] | [10] | [12] | [16] | [17] | [13] | [14]
active: [1] 39.9 µM and 19.8 µM | [5] 65.9 µM and 19.8 µM | [6] 140 µM | [7] 27.9 µM | [15] 19.6 µM and 15 µM

CO/C=C(/C(=O)OC)c1ccccc1COc1cccc(C(F)(F)F)n1
inactive: [18]

CCSC(=O)N(CC)C1CCCCC1
inactive: [18]

C[C@]12CCC(=O)C=C1CC[C@@H]1[C@@H]2CC[C@@]2(C)[C@H]1CC[C@]2(C)O
active: [1] 2.25 nM | [3] 0.00739 µM | [19] 0.00251 µM | [5] 0.000744 µM
inactive: [6] | [10] | [11] | [17] | [14]

NS(=O)(=O)C(F)(F)C(F)(F)C(F)(F)C(F)(F)C(F)(F)C(F)(F)C(F)(F)C(F)(F)F
inactive: [18]

O=NN(c1ccccc1)c1ccccc1
inactive: [18]
